# Whole data set: some 33,000 sequences, median “E-score (-0.5 to 0.5)” near -0.01, cut for the highest 2% near 0.26. This is one part of a sample in which the highest values are shown more often than they occur.
# Target: Ste12 (UniProt P13574)
# Assay: PBM E-score (8-mer binding enrichment) (E-score (-0.5 to 0.5)); higher = stronger / more preferred TF binding
# Details: protein concentration: 200 nM; construct: GST-DNA-binding domain
# Procedure: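 Universal 'all 10-mer' protein binding microarrays (Agilent AMADID 015681) probed with GST-tagged S. cerevisiae TFs (full-length or DBD) made by in vitro transcription/translation (PURExpress), about 100-200 nM. Bound TF was detected with fluorescent anti-GST. Each ungapped 8-mer (which stands for itself and its reverse complement) is scored by the PBM enrichment score (E-score), a modified Wilcoxon-Mann-Whitney statistic from -0.5 to +0.5, computed with the Universal PBM Analysis Suite. Scale: above 0.35 generally sequence-specific binding.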
# Chain of UniProt P13574 (P13574 whole entry): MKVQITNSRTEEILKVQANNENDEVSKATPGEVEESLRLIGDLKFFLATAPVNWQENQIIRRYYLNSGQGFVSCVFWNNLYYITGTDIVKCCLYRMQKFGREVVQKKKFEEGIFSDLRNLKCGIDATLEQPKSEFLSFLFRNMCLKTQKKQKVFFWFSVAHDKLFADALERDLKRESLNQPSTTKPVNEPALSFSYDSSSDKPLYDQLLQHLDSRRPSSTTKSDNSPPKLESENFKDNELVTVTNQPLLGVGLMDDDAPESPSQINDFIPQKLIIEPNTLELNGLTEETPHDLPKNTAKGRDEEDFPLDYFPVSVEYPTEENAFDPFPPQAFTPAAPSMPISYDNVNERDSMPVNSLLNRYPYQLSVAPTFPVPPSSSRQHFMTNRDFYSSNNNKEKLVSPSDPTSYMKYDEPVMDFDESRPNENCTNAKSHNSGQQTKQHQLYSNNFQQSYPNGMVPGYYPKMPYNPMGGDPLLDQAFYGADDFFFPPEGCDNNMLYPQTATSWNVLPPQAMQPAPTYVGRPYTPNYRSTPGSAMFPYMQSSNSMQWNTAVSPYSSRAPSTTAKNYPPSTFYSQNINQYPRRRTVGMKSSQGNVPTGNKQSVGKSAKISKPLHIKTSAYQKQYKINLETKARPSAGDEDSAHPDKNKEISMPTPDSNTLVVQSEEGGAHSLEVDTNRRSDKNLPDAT
row,Sequence,PBM E-score
1,TAGGCCTA,-0.15
2,GGCGGGAA,0.00719
3,GAAATATC,0.0344
4,GGAGGGGA,0.366
5,AGGAGCGC,-0.0491
6,AGGGGCGG,0.452
7,ATGTTCCA,0.18
8,CGTGTGAA,0.14
9,AACGCACT,-0.0209
10,AAACCCGA,0.336
11,AGTGAACG,-0.109
12,AAAAACCT,0.263
13,CTGGTTTC,0.244
14,AAAATTAA,0.134
15,CCGTTGAA,0.0239
16,CGTTTTAG,0.215
17,ACCTGTCG,0.00512
18,CGATCTTC,-0.0861
19,ATGATACG,0.25
20,AAGACCTA,-0.0739
21,GCTTATTA,0.0471
22,AAAATTAG,0.31
23,GAGGATTA,0.0342
24,CCTGAAAG,-0.179
25,AACGTCAG,-0.155

row,Sequence,PBM E-score
1,CTATGATA,-0.0247
2,AATTTTTA,0.283
3,AGAAGAGC,-0.161
4,GTAAAACA,0.323
5,TAAAAATA,0.318
6,AAATATGA,0.308
7,CCGTTTCC,0.139
8,CGTCCTAC,-0.0953
9,GATGCAAC,-0.0126
10,ATCGCACA,0.0146
11,ATTGTTTA,0.0651
12,CGCCCCAA,0.296
13,CGCTCTTC,0.00173
14,AGCTAGTC,-0.133
15,AAACAAAC,0.263
16,AAAATGAG,0.124
17,AGAGACAA,-0.154
18,TCGTGAAA,0.177
19,AATCGAGG,0.108
20,TAAACTAA,0.148
21,CGCCCTTA,-0.0507
22,CGTATAAC,-0.0972
23,TAGTTTAA,0.171
24,AAACTTTG,0.217
25,CCGAAACG,0.152

row,Sequence,PBM E-score
1,ATTTGAAC,0.123
2,AATCAGAG,0.0937
3,ATCAAGCA,0.0192
4,CAAGACTG,-0.101
5,ACCCACCC,0.314
6,TTCTGCAA,0.182
7,ATAAAAGG,0.0863
8,CGTTTCCC,0.165
9,AAAAGAAG,0.072
10,CTGAAATA,0.202
11,AAATTTAC,0.197
12,AAGTACGT,-0.0519
13,ATGTTTTG,0.335
14,GACTGAAA,0.241
15,ATATAAAG,0.171
16,ATAAACTG,0.302
17,ACGTTTCA,0.48
18,AATAATAA,0.308
19,CACTCAAA,0.0429
20,ATTAGGAC,-0.179
21,CCTATTCC,0.0843
22,CACGAAAG,0.095
23,ATGTTACC,0.175
24,ACAAAAAC,0.201
25,GTAGATCA,0.023

row,Sequence,PBM E-score
1,AGACTGGA,-0.0847
2,ATGAGACA,0.338
3,AAGCCGGC,0.0834
4,GGTGGGTA,0.0601
5,ATACCTCA,0.0605
6,TATTAATA,0.336
7,CGAAACAA,0.349
8,AGCAGGTG,-0.0318
9,GCCCCGAC,-0.135
10,ACTACTCA,-0.0467
11,CTTAGCAC,-0.0994
12,ATGTAACC,0.143
13,GCGATGAA,0.116
14,GTGTCTCA,0.338
15,CAGGGCGA,-0.103
16,AAAAAGAC,0.153
17,ATGCGCAC,0.0144
18,ACGAAAAC,0.25
19,AAGAAACG,0.148
20,AAACCCCG,0.28
21,CTGATCAG,-0.0327
22,ACATGAAA,0.283
23,ACCCACCA,0.0136
24,GGTTACTA,0.0972
25,AGTTTTAC,0.143

row,Sequence,PBM E-score
1,GGATGCGA,-0.201
2,CGTTTCAG,0.482
3,TCCACCCA,-0.0525
4,ATAGTCTC,0.132
5,AAGTAACA,0.291
6,ATCAACTG,-0.112
7,CCAAATTA,0.221
8,CGCCCCCA,-0.079
9,AGACTACC,-0.179
10,CAACTTTA,0.161
11,AGTAGAAA,0.297
12,CCTCCCAA,-0.136
13,ATAGACTC,-0.133
14,CCAGCAAG,-0.148
15,CCTGGTAG,-0.00862
16,GCATGATA,0.0794
17,CAGTTAGC,-0.218
18,GTTTTTCA,0.217
19,TCTACAAA,0.138
20,AGTTCAAA,0.138
21,AAACACAC,0.243
22,AAACGCTA,0.112
23,GGACAGAA,0.136
24,CTGTGAGA,-0.0675
25,TAATCGAA,0.185

row,Sequence,PBM E-score
1,ACTCAAAA,0.165
2,AATTAGTA,0.263
3,ATAATACG,0.0652
4,CAACCATC,0.109
5,AAAAAAAT,0.337
6,AAAAACGG,0.174
7,GAATGAAA,0.322
8,AAAGGGAT,0.00067
9,AAACTAGT,0.123
10,ATCCCCGC,0.249
11,AAATTGTT,0.186
12,GAGCATAA,0.131
13,AGTGAAAG,0.126
14,ACAAGAAT,0.137
15,TCTTGAAA,0.308
16,CCTATAGA,0.00311
17,AGGGCGGA,-0.248
18,AGATGAAC,0.098
19,CGCTTCGA,-0.0748
20,GTGTGAGA,0.0959
21,CGCCGTCA,0.0459
22,GTATCAAA,0.293
23,AAGCTCGT,-0.195
24,GGATAAAA,0.279
25,CGCCTACA,0.0882

row,Sequence,PBM E-score
1,CGTTATAA,0.143
2,AAAAAATC,0.363
3,ATCTCAAT,0.0795
4,CGGAATAC,0.134
5,GGGGCGGA,0.404
6,TCCCGCAA,0.18
7,TATCAAAA,0.302
8,CGCCGGCG,0.275
9,CAAACAGA,0.12
10,ATCCTCAA,0.00575
11,AAGTGAAA,0.291
12,ATTACAAA,0.165
13,CTGAATCC,0.0117
14,ACAATCCG,-0.0367
15,CTTTGACA,-0.0728
16,GCACATCA,-0.00042
17,CGTTTGAC,-0.0236
18,AGTAAAAC,0.168
19,GGAATGAA,0.281
20,AATGTTAA,0.102
21,GGCAGCCC,-0.142
22,AAAACAGC,0.127
23,CCCAGGGC,-0.256

# — the supplement of paper PMC3334620
